This is part of a sample that, as a whole, favours compounds with a hit. Of some 83,000 tested, about 20% had one in any assay.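 Values shown are percent growth following 48 h exposure of cells in 96-well plates to a single concentration of compound; below 10 was considered active.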 Values without a mark were called inactive. Calls of active or inactive are those of the source.

Among the test systems are K-562 leukemia; MALME-3M melanoma; MDA-MB-231 breast; SF-268 CNS; SF-295 CNS; SF-539 CNS; UACC-257 melanoma; M14 melanoma; HCT-15 colon.
Holding throughout (test): NCI-60 one-dose screen, 48 h (100 = growth as untreated, 0 = no growth, -100 = all killed)
Common to all, as to conditions: 10 µM

As to `COc1cc(Cc2cc(-c3ccc(Cl)cc3)n[nH]c2=O)ccc1O`, the growth in the test on K-562 leukemia is 78.5%; with MALME-3M melanoma, 108%; in the test on MDA-MB-231 breast it was 100%; in the test on SF-268 CNS, 93.2%; in the test on SF-295 CNS it was 124%; in the test on SF-539 CNS, 98.4%. In addition, the growth with UACC-257 melanoma was 128%; in the test with M14 melanoma, 108%; in the test on HCT-15 colon, 104%.

Turning to `CCCN(CCC)CCC(O)c1cc2c(c3ccccc13)CCCC2` (centres undefined), the growth was 82.5% in the test on K-562 leukemia; 95% with MALME-3M melanoma; 79.1% in the test with MDA-MB-231 breast; 83.3% in the test on SF-268 CNS; 85.4% in the test with SF-295 CNS; 85.4% in the test on SF-539 CNS. Moreover, the figures for the growth in the test with UACC-257 melanoma, in the test on M14 melanoma and in the test on HCT-15 colon were 95.8%, 91.9% and 81.4%, respectively.

Turning to `CCN(CC)CCCC(C)Nc1ccc2ccc(Cl)cc2n1` (centres undefined), the growth in the test with K-562 leukemia was 95.6%; with MALME-3M melanoma, 115%; with MDA-MB-231 breast it was 90.3%; with SF-268 CNS it was 96.8%; in the test on SF-295 CNS, 95.3%; in the test on SF-539 CNS, 101%. Moreover, the growth in the test on M14 melanoma is 103%; in the test on HCT-15 colon it was 102%.

Turning to `COc1ccc2nc3ccccc3c(NCCNCC(C)O)c2c1` (centres undefined), the growth in the test on K-562 leukemia was 9.22% (active); in the test with MALME-3M melanoma it was -13.7% (active); in the test with MDA-MB-231 breast it was -28.2% (active); in the test on SF-268 CNS, 8.57% (active); in the test on SF-295 CNS, 7.81% (active); with SF-539 CNS, 6.66% (active). Also, the growth was 7.95% (active) in the test on UACC-257 melanoma, 11.3% with M14 melanoma and 23.1% in the test with HCT-15 colon.

Take `CCN(CC)CCSCCCNc1c2ccc(Cl)cc2nc2ccc(OC)cc12`: the growth with K-562 leukemia was -13.3% (active); with MALME-3M melanoma it was -69.1% (active); in the test with MDA-MB-231 breast it was -59.9% (active); in the test with SF-268 CNS it was -39.2% (active); in the test on SF-295 CNS, -79% (active); in the test with SF-539 CNS it was -75.2% (active). Also, the growth is -77.1% (active) in the test with UACC-257 melanoma, -73.7% (active) in the test with M14 melanoma and -30.8% (active) in the test with HCT-15 colon.

Consider `O=C(Cc1csc2nc(-c3ccc(Cl)cc3)cn12)N/N=C/c1ccccc1O`, for which the growth was 41% with K-562 leukemia; 74.5% in the test on MALME-3M melanoma; 35.5% in the test with MDA-MB-231 breast; 37.9% in the test with SF-268 CNS; 37.6% in the test with SF-295 CNS; 67.3% in the test with SF-539 CNS. Moreover, the growth in the test with UACC-257 melanoma was 46.5%; in the test on M14 melanoma, 47.1%; in the test on HCT-15 colon it was 17.2%.

In the case of `COC(=O)c1ccc(=O)oc1`, the growth in the test on K-562 leukemia was 86.8%; with MALME-3M melanoma it was 101%; with MDA-MB-231 breast, 98.1%; in the test with SF-268 CNS it was 104%; with SF-295 CNS it was 102%; with SF-539 CNS it was 95.8%. Besides, the figures for the growth in the test with UACC-257 melanoma, in the test on M14 melanoma and in the test with HCT-15 colon were 100%, 101% and 97.8%, respectively.

Regarding `CC/C(=N\N=C(/CC)c1ccc(Br)cc1)c1ccc(Br)cc1`, the growth is 109% with K-562 leukemia; 90.5% in the test on MALME-3M melanoma; 103% in the test on MDA-MB-231 breast; 103% in the test on SF-268 CNS; 93.9% with SF-295 CNS; 99.3% in the test with SF-539 CNS. Further, the growth is 108% in the test with UACC-257 melanoma, 98.3% in the test with M14 melanoma and 85.4% in the test on HCT-15 colon.

Take `CCN(CC)CCCOCCCNc1cc(OC)cc2cccnc12`: the growth in the test with K-562 leukemia was 94.3%; in the test on MALME-3M melanoma it was 104%; in the test on MDA-MB-231 breast it was 78%; in the test with SF-268 CNS, 96.7%; with SF-295 CNS, 101%; with SF-539 CNS, 108%. For the same molecule, the growth is 83.1% with UACC-257 melanoma, 106% in the test on M14 melanoma and 102% with HCT-15 colon.

Consider `O=C1NC(=O)c2ncccc21`, for which the growth is 107% in the test with K-562 leukemia; 114% with MALME-3M melanoma; 116% in the test on MDA-MB-231 breast; 103% in the test on SF-268 CNS; 89.7% with SF-295 CNS; 101% with SF-539 CNS. Further, the growth was 102% in the test with UACC-257 melanoma, 99.9% in the test on M14 melanoma and 101% in the test on HCT-15 colon.

For `COc1cc(C(=C2O[C@@H]([C@H]3COC(C)(C)O3)[C@H]3OC(C)(C)O[C@@H]23)c2cc(OC)c(OC)c(OC)c2)cc(OC)c1OC`, the growth in the test with K-562 leukemia is 91.8%; in the test with MALME-3M melanoma, 123%; in the test with MDA-MB-231 breast, 91.6%; with SF-268 CNS, 113%; with SF-295 CNS, 110%; in the test with SF-539 CNS, 111%. The figures for the growth with UACC-257 melanoma, in the test with M14 melanoma and with HCT-15 colon were 105%, 106% and 103%, respectively.

As to `Cc1cccc(Cl)c1NC(=O)c1ccc2nc(NC(=O)NC3CCN(C)CC3)sc2c1`, the growth with K-562 leukemia is 7.86% (active); in the test on MALME-3M melanoma, 60.8%; in the test with MDA-MB-231 breast it was 96.7%; in the test with SF-268 CNS, 86%; in the test on SF-295 CNS, 83.5%; with SF-539 CNS, 44.3%. The values for the growth with UACC-257 melanoma, in the test on M14 melanoma and with HCT-15 colon were 84.7%, 104% and 101%, respectively.

Consider `CCN(CC)CCC(CNc1c(C)cnc2cc(Cl)ccc12)c1ccc(Cl)cc1` (centres undefined), for which the growth in the test on K-562 leukemia is 7.15% (active); with MALME-3M melanoma, -57.9% (active); with MDA-MB-231 breast it was 27.3%; in the test with SF-268 CNS, 67.5%; with SF-295 CNS, 51.4%; in the test with SF-539 CNS it was -52.3% (active). Also, the growth in the test on UACC-257 melanoma is -58.3% (active); in the test with M14 melanoma, -67.3% (active); in the test with HCT-15 colon it was 35%.

For `CCN(CCCCCCCCCCN1CC(=O)N(CCCCCCCCCCN(CC)Cc2ccccc2OC)CC1=O)Cc1ccccc1OC`, the growth in the test with K-562 leukemia is -58.2% (active); in the test on MALME-3M melanoma it was -83.6% (active); in the test on MDA-MB-231 breast, -66.3% (active); in the test with SF-268 CNS, 4.39% (active); in the test with SF-295 CNS, -76.7% (active); with SF-539 CNS it was -93.2% (active). The growth was -86.9% (active) with UACC-257 melanoma, -90.2% (active) in the test on M14 melanoma and -17% (active) in the test on HCT-15 colon.

On to `CN1CCC2(CC1)NC(=O)c1c(c3ccc(Cl)c(Cl)c3n1C)C2C#N` (centres undefined), for which the growth with K-562 leukemia was 80.1%; with MALME-3M melanoma, 98.3%; in the test with MDA-MB-231 breast, 55%; in the test on SF-268 CNS it was 67.4%; with SF-295 CNS, 94.9%; with SF-539 CNS it was 76%. For the same molecule, the growth in the test with UACC-257 melanoma was 65.2%; in the test with M14 melanoma, 23.8%; in the test on HCT-15 colon it was 82.6%.

Source of the values: PubChem BioAssay (NCI).
